T1: USP38, Q8NB14
T1 chain: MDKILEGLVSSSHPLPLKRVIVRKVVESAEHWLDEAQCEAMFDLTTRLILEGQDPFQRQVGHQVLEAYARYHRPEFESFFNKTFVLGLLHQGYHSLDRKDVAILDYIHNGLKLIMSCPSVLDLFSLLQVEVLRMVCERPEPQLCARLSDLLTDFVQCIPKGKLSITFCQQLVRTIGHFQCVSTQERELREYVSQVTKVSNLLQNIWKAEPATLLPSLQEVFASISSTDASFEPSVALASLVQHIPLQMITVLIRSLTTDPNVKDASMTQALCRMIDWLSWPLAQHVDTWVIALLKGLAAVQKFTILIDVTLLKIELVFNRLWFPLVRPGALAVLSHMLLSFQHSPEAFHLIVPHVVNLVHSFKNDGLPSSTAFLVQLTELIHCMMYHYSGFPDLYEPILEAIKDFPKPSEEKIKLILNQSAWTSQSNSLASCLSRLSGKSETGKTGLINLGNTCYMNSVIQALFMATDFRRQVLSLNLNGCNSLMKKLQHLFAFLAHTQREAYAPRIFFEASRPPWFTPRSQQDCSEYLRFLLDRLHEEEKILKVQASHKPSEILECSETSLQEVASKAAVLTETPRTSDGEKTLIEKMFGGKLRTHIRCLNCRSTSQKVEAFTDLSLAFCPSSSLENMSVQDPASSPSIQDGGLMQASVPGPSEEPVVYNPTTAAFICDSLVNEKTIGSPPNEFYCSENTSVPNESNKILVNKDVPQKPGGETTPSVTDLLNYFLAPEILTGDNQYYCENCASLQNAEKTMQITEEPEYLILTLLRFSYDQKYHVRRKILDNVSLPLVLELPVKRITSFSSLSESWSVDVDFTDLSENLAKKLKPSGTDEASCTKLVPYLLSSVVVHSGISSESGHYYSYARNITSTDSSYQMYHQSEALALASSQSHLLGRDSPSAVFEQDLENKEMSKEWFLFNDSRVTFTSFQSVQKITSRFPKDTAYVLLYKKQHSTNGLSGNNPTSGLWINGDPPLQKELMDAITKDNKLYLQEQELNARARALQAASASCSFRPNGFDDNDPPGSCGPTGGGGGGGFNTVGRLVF

B1: usp_38_diff_out_5_91_614 (protein)
chain: EERRKKLIEKAEEAAKKLEEAAKRLEAGEDYTKDIEEAIELYREIAAALADGDARERRLSLTAAGMALALEKLGEYPKDLQIAMLKAHADVAKEMAEQLK
B2: usp_38_diff_out_5_164_612 (protein)
chain: AVEAIRAEFEAAADAALAELKALLAEAKADPSKVEEKLKEAEAVLDELLDLLVEATERVAEEDPSQVEAFLREADARLEELLGIIAEIRELARKVREAKA
B3: usp_38_diff_out_5_80_613 (protein)
chain: SLLEEARRLAEEALKAEDLETFEELLKQLVETVRRAAEEALERGTLDETVRELSGILLELDKEVRKSSNKEKKKLAKEYLNQAVDVLAAAELRALEREAA
B4: usp_38_diff_out_5_164_611 (protein)
chain: EVERIREEFEARADATLAALRALLAQARADPATARAALAQAEALVDDLADFYVEAVEEVNEADPSKVEEFLREASRRLEELSALVAELRALARAQAEAEA
B5: usp_38_diff_out_5_164_610 (protein)
chain: GVEELLKEMEEIKKETLEKLDKLLEEAKKNPEKLDEYKKEINELTNEAIDKMNELTTEALELDPERAEEILRHYDEIMTELLTHKQKVLDEIEKLKKEKE
B6: usp_38_diff_out_5_91_623 (protein)
chain: AERREEAVRLAKEAAEYLKKAAELLEAGEDYTEEIKRAREALTRAAELLAKGNAREQRLALTAAGMAEALDELPRYSKELQIAMLKELADVAKELAEQLA
B7: usp_38_diff_out_5_91_617 (protein)
chain: EEERRRLIELAEEAAELLKKAAELLEKGEDYTEAVKKAIELLKELAKLLAGGDSRERRLSLTAAGMAEALEELDKYPKELQIAMLKAMADVAKEMAEQLR
B8: usp_38_diff_out_5_91_616 (protein)
chain: EEERKKIIEKAEELARLLKEAAELLEKGEDYTENIKRAIKLAEELAKALAGGDARERRLSLTFAGLAEALKEIENYPKELQIAMLKAHADVAEEAAELLK
B9: usp_38_diff_out_5_91_615 (protein)
chain: EERRKELIKKAKEAAKKLKEAAELLEKGEDYTKEIEEAIKLYKELAEALAGGNARERRLSLTAAGAAIALEKLDEYPKELQIAMLKAHAEVTKQMAEELE
B10: usp_38_diff_out_5_164_609 (protein)
chain: MVEEKLKEMEEIRDETIEKLDELLEEAKKNPEKLEEIKKEINELTEEAIDKMNELTTEALEADPERAEEILKHYDELMTELLTHKKEVLEEIEKLKKEKE
B11: usp_38_diff_out_5_91_621 (protein)
chain: EERRKELIKLAEEAAKLLEKAAELLEKGEDYTEAIKKAIELYKKLAEELKGGGPRERRLSLTAAGAAIALEELPKYSKELQIAMLKELADVTKELAEELK
B12: usp_38_diff_out_5_164_608 (protein)
chain: GVEEALEELRKIREELEKKLKELLEKAKENPEKLEEYKKEITKAMDEAIDKMNEITTRALEAHPERAEEILREYDEEVTKMLKEYNEVMEKLKKLEEEYK
B13: usp_38_diff_out_5_91_618 (protein)
chain: AEARAEQIRLAEEAARLLEEAARRLEAGEDYTADVERAIALFRELAAALAGGDARQRRLSLTAAGLALALEELPRYSRELQIAMLRAHADVARAMAEELR
B14: usp_38_diff_out_5_164_607 (protein)
chain: GVEEALKELEKTAEELKKKLKELLEEAKKNPEKLDEYKKKITEAVNEAIDKINEITTKALEAHPEQADEILRHYDEVVTEMLTEYNAALEELEKLKKEAA
B15: usp_38_diff_out_5_91_622 (protein)
chain: EETRKEAVKLAKEAAEALKKAAELLEKGEDYTEELKKAYEALTKLAELLAKGDAREQRLALTAAGIAEALKELPRYPKELQIAMLKELADVAKELAEQLE
B16: usp_38_diff_out_5_164_606 (protein)
chain: MVEEALKRMEEIAKELEAKLKALLAEAKKNPAKLAEYEKQITDATNEALDELNEITTKALEANPEKADEILEHYDRVVTRMLTAYNAAKAELAALKKEAA

This assay deals with T1, USP38, Q8NB14. The experiment in a line: median log2 fold change of GCK-ALFA target abundance (FLAG IP / Myc IP barcode read proportion) (log2 ratio); each designed protein is fused to an ALFA-tag nanobody in HEK293 cells to bring the named protein to FLAG-tagged glucokinase (GCK); Myc marks an untargeted standard; higher = target protein stabilised (more abundant). As to conditions: target protein: 3xFLAG-MCP-GCK-ALFA reporter; HEK293 landing pad (RPLP). The method, boiled down: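 Sequencing of reverse-transcribed, amplified circular RNA barcodes from anti-FLAG and anti-Myc immunoprecipitates provided the readout for an ALFA-nanobody-fused binder library recombined into HEK293 landing-pad cells. Those cells were induced with 2 μg mL^−1 doxycycline, transfected with a plasmid expressing a FLAG-tagged target and a Myc-tagged standard, and lysed after 48 h. Target abundance is the per-binder median log2 ratio of FLAG to Myc barcode read proportions. Only barcodes at a proportion of ≥10^−7 in both replicates and binders with ≥3 barcodes per replicate were kept, with a 10^−6 pseudocount added before the two replicates were pooled.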
As to B1, the “median log2 fold change” value came to 0.105.
For the molecule B2, the “median log2 fold change” value was -0.239.
As for B3, the figure is -0.169; as for B4, -0.198; as for B5, -0.17.
Take B6: the “median log2 fold change” value came to 0.1.
Regarding B7, the “median log2 fold change” value was found to be 0.486.
Then B8, with 0.153; and B9, with 0.0701.
On to B10, for which the “median log2 fold change” value stood at 0.206.
For B11, the “median log2 fold change” value worked out at 0.214.
On to B12, for which the “median log2 fold change” value was 0.0441.
As for B13, the “median log2 fold change” value was determined as 0.0905.
As to B14, the “median log2 fold change” value is -0.164.
With B15, the “median log2 fold change” value is 0.0965.
Take B16: the “median log2 fold change” value is -0.164.

(Values after the supplement of paper PMC12632987.)
